Reference: PubChem BioAssay (NCATS)
Records with an inconclusive call do not appear. Where a call stands in place of a potency, no number is given. The source made the active and inactive calls. Unless noted, calls come from the whole dose curve; as a rule, active = well fitted curve in the direction sought with a large enough effect; inconclusive = small, poorly fitted or top-dose-only effect, or another doubt; inactive = no such curve, though single readings can be large; an effect the other way counts as inactive or inconclusive.

Tests used:
[1] = molecular target: Cytochrome P450 1A2 (Homo sapiens) (UniProt P05177); experiment: p450-cyp1a2 (AID 410; calls by dose curve; note: potency is the fitted concentration of half-maximal effect)
Chain of Cytochrome P450 1A2 (Homo sapiens) (P05177 whole entry, looked up): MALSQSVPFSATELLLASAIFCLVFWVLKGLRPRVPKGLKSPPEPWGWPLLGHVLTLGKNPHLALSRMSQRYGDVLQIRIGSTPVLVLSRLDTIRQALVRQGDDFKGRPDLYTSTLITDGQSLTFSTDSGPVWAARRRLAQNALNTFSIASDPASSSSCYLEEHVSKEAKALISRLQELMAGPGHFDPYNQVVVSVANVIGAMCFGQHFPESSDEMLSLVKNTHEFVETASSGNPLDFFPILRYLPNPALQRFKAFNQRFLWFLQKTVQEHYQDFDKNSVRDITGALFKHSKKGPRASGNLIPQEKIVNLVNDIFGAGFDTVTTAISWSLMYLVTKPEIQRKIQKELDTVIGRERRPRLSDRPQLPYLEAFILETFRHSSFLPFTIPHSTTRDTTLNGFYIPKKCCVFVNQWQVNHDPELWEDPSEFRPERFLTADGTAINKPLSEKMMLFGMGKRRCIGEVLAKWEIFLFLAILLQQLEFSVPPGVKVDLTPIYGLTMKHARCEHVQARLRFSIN
Summary of the method: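 Read-out is luminescence from luciferin produced by CYP1A2 demethylation of Luciferin-ME (100uM, at Km). Detection reagent stopped the 60 min NADPH-dependent reaction; signals were normalized to 57 uM furafylline.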

[2] = molecular target: 3',5'-cyclic-AMP phosphodiesterase 4B (Homo sapiens) (UniProt Q07343); experiment: qHTS Assay for Inhibitors of PDE-IV (AID 607; active = well fitted activation curve with a large enough effect in the main read-out, with a control signal flat, not every such curve was filed as active)
Chain of 3',5'-cyclic-AMP phosphodiesterase 4B (Homo sapiens) (Q07343 whole entry, looked up): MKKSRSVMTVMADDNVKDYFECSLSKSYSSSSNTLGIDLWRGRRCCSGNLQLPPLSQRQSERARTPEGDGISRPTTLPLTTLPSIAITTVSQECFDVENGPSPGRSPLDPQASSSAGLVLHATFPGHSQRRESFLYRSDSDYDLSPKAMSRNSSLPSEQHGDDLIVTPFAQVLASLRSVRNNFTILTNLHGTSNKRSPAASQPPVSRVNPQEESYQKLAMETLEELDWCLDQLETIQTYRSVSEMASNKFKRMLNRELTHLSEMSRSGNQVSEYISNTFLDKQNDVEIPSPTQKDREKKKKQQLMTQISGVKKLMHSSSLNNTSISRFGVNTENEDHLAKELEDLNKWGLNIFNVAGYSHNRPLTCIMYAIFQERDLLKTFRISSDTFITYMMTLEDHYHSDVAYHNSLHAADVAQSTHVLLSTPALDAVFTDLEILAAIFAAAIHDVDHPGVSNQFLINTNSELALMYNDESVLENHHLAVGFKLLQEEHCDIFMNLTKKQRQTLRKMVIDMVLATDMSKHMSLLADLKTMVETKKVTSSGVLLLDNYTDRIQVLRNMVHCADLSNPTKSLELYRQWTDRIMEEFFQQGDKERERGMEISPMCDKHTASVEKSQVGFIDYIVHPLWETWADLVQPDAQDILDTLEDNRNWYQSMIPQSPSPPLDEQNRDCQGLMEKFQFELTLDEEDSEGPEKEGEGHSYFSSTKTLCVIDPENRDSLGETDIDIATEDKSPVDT
Summary of the method: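 ACTOne HEK293 cells carry a modified cAMP-gated CNG channel and express endogenous PDE4; plated 1000 cells/well, compounds up to 22.9 uM final. Membrane-potential dye fluorescence (ex 535/em 590) was read; parental cells received 10 uM forskolin + 100 uM RO 20-1724.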

[3] = molecular target: Cytochrome P450 3A4 (Homo sapiens) (UniProt P08684); experiment: qHTS Assay for Activators of Cytochrome P450 3A4 (AID 885); note: nearly all actives have a fitted effect of over 65% in size
Chain of Cytochrome P450 3A4 (Homo sapiens) (P08684 whole entry, looked up): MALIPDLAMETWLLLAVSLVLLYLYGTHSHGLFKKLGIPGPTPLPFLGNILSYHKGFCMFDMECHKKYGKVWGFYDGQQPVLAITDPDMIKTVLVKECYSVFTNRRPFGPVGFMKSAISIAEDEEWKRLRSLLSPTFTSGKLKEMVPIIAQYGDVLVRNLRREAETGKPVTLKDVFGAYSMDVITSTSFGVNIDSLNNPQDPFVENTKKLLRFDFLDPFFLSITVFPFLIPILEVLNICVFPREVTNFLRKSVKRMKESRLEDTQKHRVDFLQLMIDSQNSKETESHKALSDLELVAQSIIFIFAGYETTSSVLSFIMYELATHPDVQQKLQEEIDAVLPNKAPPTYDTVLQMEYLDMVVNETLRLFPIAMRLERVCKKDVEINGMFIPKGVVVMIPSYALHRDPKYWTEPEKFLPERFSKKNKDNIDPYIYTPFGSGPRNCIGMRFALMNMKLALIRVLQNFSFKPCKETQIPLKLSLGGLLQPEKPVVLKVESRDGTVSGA
Summary of the method: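 CYP3A4 activity: Luciferin-PPXE O-dealkylation, 25uM substrate, 200mM KPO4, RT throughout. Read-out is luciferase luminescence; higher values reflect activation.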

[4] = molecular target: Cytochrome P450 2C19 (Homo sapiens) (UniProt P33261); experiment: qHTS Assay for Inhibitors and Substrates of Cytochrome P450 2C19 (AID 899); note: potency is the fitted concentration of half-maximal effect; nearly all actives have a fitted effect of over 60% in size
Chain of Cytochrome P450 2C19 (Homo sapiens) (P33261 whole entry, looked up): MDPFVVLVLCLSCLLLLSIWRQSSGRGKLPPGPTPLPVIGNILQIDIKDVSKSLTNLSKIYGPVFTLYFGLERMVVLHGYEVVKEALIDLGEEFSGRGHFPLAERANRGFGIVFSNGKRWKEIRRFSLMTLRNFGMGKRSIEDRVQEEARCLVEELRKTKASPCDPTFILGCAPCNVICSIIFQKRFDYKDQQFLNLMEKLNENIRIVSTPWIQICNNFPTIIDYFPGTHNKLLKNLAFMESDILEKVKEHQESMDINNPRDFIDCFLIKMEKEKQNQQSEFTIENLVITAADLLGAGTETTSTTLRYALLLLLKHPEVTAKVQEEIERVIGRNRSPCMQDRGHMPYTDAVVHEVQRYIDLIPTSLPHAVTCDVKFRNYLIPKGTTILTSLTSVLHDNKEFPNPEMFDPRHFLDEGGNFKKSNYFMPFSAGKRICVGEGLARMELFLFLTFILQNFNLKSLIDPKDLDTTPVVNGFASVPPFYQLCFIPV
Summary of the method: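 Signal comes from luciferase acting on luciferin released by CYP2C19-mediated hydroxylation of Luciferin-H EGE, 10uM (KM). Assay mix: 5nM enzyme, 50mM KPO4; 60 min at 37C with NADPH regeneration. Data normalized against 57uM ketoconazole.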

For `CCC/C=C(\CCC)C(NS(=O)(=O)c1ccc(C(F)(F)F)cc1)c1ccccc1` (centres undefined), the Potency [1] was 7.94 µM (active), the Potency [2] was “inactive” and the Potency [3] was “inactive”. For the same compound, the Potency [4] was 0.398 µM (active).
